Screening results from PubChem BioAssay.
Only some compounds are listed: those with a hit (about 0.87% of all), similar ones and a draw of the others.
EPAC2 agonist – agonists of human EPAC2 (RAPGEF4); Q8WZA2; EPAC2 activation, biochemical qHTS; response scale: 100% = 6.5 mM cAMP response; Potency, µM (top dose mostly 154 µM), inactives show at the top dose activation, most hits filed as activators; actives 0.079% (n = 360,000); AID 720711; note: potency is the fitted concentration of half-maximal effect; nearly all actives have a fitted effect of over 50% in size
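Readout is BODIPY fluorescence (480 nm excitation, 540 nm emission), which falls as labeled GDP is exchanged off Rap1B. EPAC2 at 100 nM acted on 250 nM RAP1B-BODIPY-GDP with 50 uM GDP present.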
EPAC1 agonist – activates human EPAC1 exchange factor. Potency, µM (highest dose often 154 µM), without a hit: at the top dose activation, hits mostly activators. actives 0.073% (n = 360,000). O95398. EPAC1 agonist qHTS, biochemical assay; response scale: 100% = response to 6.5 mM cAMP; note: potency is the fitted concentration of half-maximal effect; nearly all actives have a fitted effect of over 60% in size
Target sequence (O95398 whole entry, looked up): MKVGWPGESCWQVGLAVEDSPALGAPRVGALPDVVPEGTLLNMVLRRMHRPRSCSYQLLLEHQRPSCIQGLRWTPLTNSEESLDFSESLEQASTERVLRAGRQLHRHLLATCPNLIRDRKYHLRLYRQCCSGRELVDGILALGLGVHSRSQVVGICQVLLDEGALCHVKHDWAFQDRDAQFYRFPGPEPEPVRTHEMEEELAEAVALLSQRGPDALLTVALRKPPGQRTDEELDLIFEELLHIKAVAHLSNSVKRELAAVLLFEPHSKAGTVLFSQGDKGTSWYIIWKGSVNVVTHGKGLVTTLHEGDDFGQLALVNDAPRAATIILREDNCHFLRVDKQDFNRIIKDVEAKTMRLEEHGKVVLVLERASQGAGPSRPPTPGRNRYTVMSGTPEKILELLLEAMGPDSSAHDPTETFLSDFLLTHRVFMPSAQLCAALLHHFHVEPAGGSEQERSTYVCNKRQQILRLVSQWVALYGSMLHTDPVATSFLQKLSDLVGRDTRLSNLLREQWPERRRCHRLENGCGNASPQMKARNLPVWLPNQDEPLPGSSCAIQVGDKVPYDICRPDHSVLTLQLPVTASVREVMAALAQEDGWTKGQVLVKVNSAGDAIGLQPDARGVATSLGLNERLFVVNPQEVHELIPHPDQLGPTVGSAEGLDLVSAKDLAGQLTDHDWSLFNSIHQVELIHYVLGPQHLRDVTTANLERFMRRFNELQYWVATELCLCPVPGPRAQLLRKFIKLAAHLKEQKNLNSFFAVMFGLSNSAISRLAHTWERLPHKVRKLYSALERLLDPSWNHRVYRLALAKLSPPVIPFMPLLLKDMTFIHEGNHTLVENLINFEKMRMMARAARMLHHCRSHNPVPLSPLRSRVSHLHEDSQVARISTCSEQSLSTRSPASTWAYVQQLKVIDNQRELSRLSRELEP
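EPAC1 100 nM, Rap1B–BODIPY-GDP 250 nM, unlabeled GDP 50 uM; compound titration; 5 min RT; kinetic read ex480/em540 at 5-min intervals ×30 min; data normalized to 6.5 mM cAMP agonist control.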
EPAC1 antagonist – blocks human EPAC1 exchange factor. O95398. EPAC1 GEF assay, Rap1b-BODIPY-GDP exchange fluorescence. Potency, µM (highest dose often 115 µM), for the others: at the top dose activity change, negative = inhibition, usual class: inhibitors. actives 0.14% (n = 360,000). AID 720709;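 note: potency is the fitted concentration of half-maximal effect; plate controls were vehicle for no effect and positive control for full effect; nearly all actives have a fitted effect of over 50% in size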
USP1-UAF1 inh – inhibitors of human USP1/UAF1 deubiquitinase | O94782 | recombinant USP1/UAF1, Ub-Rhodamine cleavage fluorescence | Potency, µM (doses to about 57.1 µM), for inactives: top-dose activity change, negative = inhibition, usual class: inhibitors | actives 0.23% (n = 390,000) | AID 743255; note: potency is the fitted concentration of half-maximal effect; % is set by controls: 0 for no effect and ±100 for the full control effect; nearly all actives have a fitted effect of over 60% in size
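USP1/UAF1 complex (1 nM) preincubated 15 min at room temperature with compound, then Ub-Rho substrate (150 nM final) added. Kinetic fluorescence at 480/540 nm over 6 reads at 60 s intervals; 50 mM HEPES pH 7.8, 0.5 mM EDTA, 0.1 mg/ml BSA, 1 mM TCEP, 0.01% Tween-20.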
FBPA coupling cs – inhibits coupling enzyme system, counter-screen for aldolase hits. coupling enzyme system counterscreen, AmpLite Red fluorescence. activity change, negative = inhibition, % at 58.2 µM, hits read low. actives 0.67% (n = 290,000); in the data active = activity change below about -30%; note: % is set by controls: 0 for no effect and ±100 for the full control effect
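First, compound is pin-transferred into glyceraldehyde-3-phosphate coupling-enzyme reagent at 57.5 uM final and held 10 min at RT. Next, substrate, coupling system and AmpLite Red are added. After 20 min RT, fluorescence (525/598 nm) is read.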
EPAC2 antagonist – EPAC2 (human) antagonism; Q8WZA2; EPAC2 GEF exchange of Rap1B-BODIPY-GDP, fluorescence; actives 0.18% (n = 360,000); Potency, µM (top dose mostly 114 µM), for the others: at the highest dose activity, negative = inhibition, actives largely listed as inhibitors; note: potency is the fitted concentration of half-maximal effect; % is set by controls: 0 for no effect and ±100 for the full control effect; nearly all actives have a fitted effect of over 45% in size
Numbers without * were called inactive; i = inactive; u = inconclusive; x = no result given. Unless noted, calls come from the whole dose curve; as a rule, active = well fitted curve in the direction sought with a large enough effect; inconclusive = small, poorly fitted or top-dose-only effect, or another doubt; inactive = no such curve, though single readings can be large; an effect the other way counts as inactive or inconclusive.

SMILES | EPAC2 agonist | EPAC1 agonist | EPAC1 antagonist | USP1-UAF1 inh | FBPA coupling cs | EPAC2 antagonist
O=c1ccc2c(-c3ccccc3)c3ccc(O)cc3oc-2c1 | 14% | u | 148% | 3.5µM* | -13 | i
COc1ccc(S(=O)(=O)N=C2C=C(C)C(=O)C(C)=C2)cc1 | -13% | 1% | -9% | 3% | -3 | 5%
Cc1ccc(NC2=C(N3CCOCC3)C(=O)c3ccccc3C2=O)cc1 | 20% | 28% | -7% | 40µM* | -50* | -6%
CCCOc1cc2c(C#N)c(N3CCCC3)nc(N)c2c(N)n1 | 21% | -5% | -22% | 28µM* | x | 8%
CCN(CC)C(=O)C(=O)c1cccn1-c1ccc(C#N)cc1 | 2% | -14% | -15% | -15% | 2 | 6%
O=c1nc(/C=C/c2ccc(-c3ccc(F)cc3)o2)cc(C(F)(F)F)[nH]1 | x | x | x | x | 0 | x
CC(=O)c1ccc(NC2=C(N3CCOCC3)C(=O)c3ccccc3C2=O)cc1 | 24% | 12% | -3% | u | -30* | -18%
O=C(NC1CCCC1)c1ccc(Cl)c(S(=O)(=O)N2CCCCC2)c1 | -6% | 7% | -5% | -3% | 1 | 2%
COc1ccc(OC)c2c(C)cc(NCCN3CCOCC3)nc12 | 5% | -2% | 3% | -8% | -30* | 8%
O=c1oc2ccc(Cl)cc2nc1/C=C(\O)c1cccs1 | 100µM* | 12% | -12% | -7% | 4 | 100%
CCN(CC)c1ccc(C(=O)NCc2ccc3c(c2)CCN3C(=O)c2cccc(C)c2)cc1 | x | x | x | -12% | x | x
NC(=S)N/N=C/c1ccccc1O | 6% | 3% | 8% | -12% | -4 | 5%
CCCCCCCCCCCCN1[C@@H](CC(=O)O)c2cc(F)ccc2S1(=O)=O | -22% | -40% | 79µM* | u | x | u
COc1ccccc1Nc1nc(Cl)nc(NC(C)(C)C)n1 | 16% | 8% | -11% | -14% | 1 | -13%
COC(=O)c1sc(NC(=O)COc2cccnc2[N+](=O)[O-])c(C(=O)OC)c1C | 7% | -2% | -3% | -10% | x | 6%
COn1c(C)c(C)c2c3nonc3ccc21 | 0% | 0% | 4% | u | -39* | 1%
COc1ccccc1NS(=O)(=O)c1cc([N+](=O)[O-])ccc1N/N=C/c1c(C)[nH]c2ccccc12 | -6% | -1% | -2% | 28µM* | -3 | 0%
CN(C)CC/C=C1/c2ccccc2Sc2c(O)cc(Cl)cc21 | 10% | 1% | -1% | -16% | -31* | 35µM*
COCCCn1[nH]c2c3c(ccc2c1=O)C(=O)c1ccccc1C3=O | 6% | -14% | -6% | -22% | -49* | -4%
O=C(O)C(Cc1c[nH]c2ccccc12)NS(=O)(=O)c1cccc(Cl)c1Cl (stereo not given) | 11% | 2% | -14% | 1% | 5 | 45µM*
CC(=O)N1C=CN(C(C)=O)C(c2cn(C)c3ccccc23)C1c1cn(C)c2ccccc12 (stereo not given) | 9% | 18% | -7% | -14% | -4 | 56µM*
CC1(OC(=O)C2CCCC2)C(=O)C=C2C=C(c3ccsc3)N(Cc3ccco3)C=C2C1=O (stereo not given) | 10% | -15% | u | -13% | -2 | 6%
CCOC(=O)C1=C(COC(=O)/C=C/c2ccc(Cl)cc2)NC(=O)NC1C (stereo not given) | 3% | -4% | 13% | -14% | x | 16%
COc1cc(/C=N/Nc2nncn2N)ccc1OCc1c(C)no[n+]1[O-] | 6% | 1% | 17% | u | -38* | 5%
O=c1oc2cc(O)ccc2cc1-c1nc2c(s1)CCc1ccccc1-2 | u | 38% | 25% | 242% | -14 | 119%
SMILES | EPAC2 agonist | EPAC1 agonist | EPAC1 antagonist | USP1-UAF1 inh | FBPA coupling cs | EPAC2 antagonist
O=C1OCCN1C(=O)[C@H]1[C@H](c2ccc([N+](=O)[O-])cc2)C(c2cccc(Cl)c2)=NN1c1ccccc1 | 5% | 6% | -6% | -25% | -1 | -3%
Cc1sc(N)c(C(=O)c2ccccc2Cl)c1C | 7% | 9% | 19% | -23% | 0 | 32µM*
Cc1ccc(C2=NC(=O)/C(=C/c3cc(O)c(O)c(Br)c3)S2)cc1 | -1% | 2% | 10µM* | -16% | -6 | -22%
O=c1ccc(-c2ccccc2)nn1Cc1ccc(Cl)cc1 | 9% | 5% | -6% | -22% | x | 35µM*
Cc1cccc(N/N=C/c2ccc(O)c(O)c2O)c1 | 10% | -5% | -6% | -26% | -69* | -9%
c1ccc(-n2cnc3cc(NCc4ccncc4)ccc32)cc1 | 1% | -1% | 1% | -7% | -42* | -1%
O=C1c2cccc3cccc(c23)C(=O)N1c1ccc(O)cc1 | 7% | 10% | -16% | -24% | 2 | -8%
c1ccc(NN(Cc2ccccn2)c2ccccc2)cc1 | 18% | -1% | -14% | -8% | x | 14µM*
CCN1C/C(=C\c2cc(OC)c(OC)c(OC)c2)C2=NN(c3ccccc3)C(c3cc(OC)c(OC)c(OC)c3)C2C1 (stereo not given) | -6% | 5% | -1% | -4% | x | -2%
Nc1ccc(N2CCCCCC2)cc1 | x | x | x | x | -35* | x
O=C(c1ccco1)c1cc2c(ccc3ccccc32)oc1=O | 1% | 0% | 0% | -13% | 4 | 5%
CC(=O)NC(c1ccc(Cl)cc1)c1ccc2cccnc2c1O (stereo not given) | 9% | -2% | -12% | 8% | x | 20µM*
CCCCCCCCN1C(=O)[C@H](CC(=O)NCc2ccc(OC)c(OC)c2)C[C@@]2(C(=O)OC)CCCCC=C12 | -10% | -25% | -28% | x | x | 38µM*
Cc1ccc(C(=O)c2coc3ccc(O)c(Cl)c23)cc1 | 20% | 4% | 20µM* | -6% | -30 | u
O=[N+]([O-])c1cccc(C([O-])=C(C(=S)Nc2cccc3ccccc23)[n+]2ccccc2)c1 | 3% | -1% | -1% | -10% | x | -3%
Cc1ccc(C)c(NC(=O)c2cc(S(=O)(=O)N3CCc4ccccc4C3)ccc2F)c1 | x | x | x | 4% | x | x
OC(COCC(F)(F)C(F)(F)C(F)(F)C(F)F)Cn1c2ccccc2c2ccccc21 (stereo not given) | -1% | -13% | u | -18% | -14 | -25%
COc1ccc2c(c1)C(=O)N(c1ccc(C)cc1C)C(=O)C2 | 2% | -4% | -1% | u | 0 | -4%
CC(=O)C1=C(C)OC(N)=C(C#N)C1c1cccc2ccccc12 (stereo not given) | 8% | 8% | -18% | -15% | -34* | 0%
Cn1c(CNc2ccc(F)cc2)nnc1SCC(=O)NNC(=O)Cc1ccccc1 | 3% | -3% | 0% | -21% | -1 | 6%
Cc1ccc(C)c2[nH]c(=O)c(C(c3nnnn3Cc3ccco3)N3CCc4ccccc4C3)cc12 (stereo not given) | 11% | 15% | 14% | -11% | -34* | -23%
